The list shows a part of the results. A call without a number means that no potency is given here. Records with an inconclusive call do not appear. Activity calls are given as the source filed them. Calls follow the shape of the full dose curve.
Potency is read from the fitted curve at half-maximal effect.

Chain of Polyprotein P1234 (Chikungunya virus (strain S27-African prototype)) (Q8JUX6 whole entry, looked up): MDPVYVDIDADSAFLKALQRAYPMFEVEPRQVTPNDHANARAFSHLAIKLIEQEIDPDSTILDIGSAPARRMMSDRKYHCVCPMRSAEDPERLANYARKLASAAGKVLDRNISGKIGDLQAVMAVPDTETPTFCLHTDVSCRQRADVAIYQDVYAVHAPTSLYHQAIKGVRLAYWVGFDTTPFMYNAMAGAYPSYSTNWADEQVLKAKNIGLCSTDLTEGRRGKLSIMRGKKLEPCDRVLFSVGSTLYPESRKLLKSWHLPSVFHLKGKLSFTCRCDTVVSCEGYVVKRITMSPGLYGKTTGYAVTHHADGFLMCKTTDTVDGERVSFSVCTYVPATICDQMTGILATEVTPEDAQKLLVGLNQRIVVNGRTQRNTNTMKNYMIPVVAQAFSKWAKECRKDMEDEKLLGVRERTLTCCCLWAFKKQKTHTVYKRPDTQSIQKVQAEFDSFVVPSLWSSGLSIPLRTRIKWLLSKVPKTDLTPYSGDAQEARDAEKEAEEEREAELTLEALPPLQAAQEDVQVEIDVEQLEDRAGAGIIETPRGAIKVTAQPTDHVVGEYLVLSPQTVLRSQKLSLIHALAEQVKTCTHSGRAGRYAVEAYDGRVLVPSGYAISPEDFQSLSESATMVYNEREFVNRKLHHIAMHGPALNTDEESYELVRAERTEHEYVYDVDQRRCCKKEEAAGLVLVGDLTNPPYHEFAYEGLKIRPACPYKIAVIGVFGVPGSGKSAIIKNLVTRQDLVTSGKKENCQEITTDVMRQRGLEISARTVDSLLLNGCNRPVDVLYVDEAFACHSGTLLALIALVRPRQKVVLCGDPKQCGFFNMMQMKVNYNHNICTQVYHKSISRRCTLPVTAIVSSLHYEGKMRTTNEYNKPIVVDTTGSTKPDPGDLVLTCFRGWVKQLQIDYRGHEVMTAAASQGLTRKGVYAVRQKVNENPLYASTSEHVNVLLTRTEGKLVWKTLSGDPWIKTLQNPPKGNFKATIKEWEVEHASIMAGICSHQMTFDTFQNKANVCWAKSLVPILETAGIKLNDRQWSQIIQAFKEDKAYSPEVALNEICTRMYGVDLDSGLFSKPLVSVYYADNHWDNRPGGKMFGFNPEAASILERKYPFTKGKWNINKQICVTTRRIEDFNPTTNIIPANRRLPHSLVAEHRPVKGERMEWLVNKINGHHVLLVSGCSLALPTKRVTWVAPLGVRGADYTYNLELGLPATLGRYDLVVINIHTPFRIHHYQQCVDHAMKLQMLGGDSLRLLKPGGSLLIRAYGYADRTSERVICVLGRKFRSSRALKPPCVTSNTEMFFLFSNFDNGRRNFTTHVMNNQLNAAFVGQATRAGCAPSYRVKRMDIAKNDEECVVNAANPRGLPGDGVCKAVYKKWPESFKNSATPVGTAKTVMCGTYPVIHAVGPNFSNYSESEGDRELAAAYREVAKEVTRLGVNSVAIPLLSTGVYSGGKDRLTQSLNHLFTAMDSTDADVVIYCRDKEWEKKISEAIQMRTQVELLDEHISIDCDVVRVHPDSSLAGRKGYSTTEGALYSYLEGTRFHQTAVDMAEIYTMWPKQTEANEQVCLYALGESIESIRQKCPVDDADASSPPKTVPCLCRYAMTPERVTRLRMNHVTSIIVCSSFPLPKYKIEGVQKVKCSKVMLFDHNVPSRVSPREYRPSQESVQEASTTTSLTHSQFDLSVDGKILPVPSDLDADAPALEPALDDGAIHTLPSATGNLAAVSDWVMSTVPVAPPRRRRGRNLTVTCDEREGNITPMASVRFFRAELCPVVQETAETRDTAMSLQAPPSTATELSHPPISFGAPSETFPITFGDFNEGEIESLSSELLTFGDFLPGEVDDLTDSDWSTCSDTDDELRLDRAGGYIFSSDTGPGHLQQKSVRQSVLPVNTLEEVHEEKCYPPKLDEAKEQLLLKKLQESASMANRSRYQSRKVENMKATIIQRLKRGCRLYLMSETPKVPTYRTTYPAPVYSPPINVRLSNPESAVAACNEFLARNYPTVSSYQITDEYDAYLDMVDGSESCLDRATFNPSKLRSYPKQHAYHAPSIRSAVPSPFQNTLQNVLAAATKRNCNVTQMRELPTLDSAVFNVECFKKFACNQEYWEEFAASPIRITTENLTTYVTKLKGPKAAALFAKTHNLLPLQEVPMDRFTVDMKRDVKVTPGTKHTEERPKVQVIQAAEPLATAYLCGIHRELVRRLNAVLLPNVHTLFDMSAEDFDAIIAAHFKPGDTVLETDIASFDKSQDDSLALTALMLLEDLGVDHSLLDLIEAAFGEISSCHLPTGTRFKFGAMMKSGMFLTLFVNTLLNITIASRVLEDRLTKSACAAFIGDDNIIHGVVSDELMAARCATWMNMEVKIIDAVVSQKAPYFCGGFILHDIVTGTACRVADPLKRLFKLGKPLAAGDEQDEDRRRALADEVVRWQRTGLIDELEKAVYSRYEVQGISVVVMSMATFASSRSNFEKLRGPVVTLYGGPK

The test has as its target Polyprotein P1234 (Chikungunya virus (strain S27-African prototype)) (UniProt Q8JUX6). As to the kind of experiment: Selectivity profile for inhibitors of NSP2Pro chikungunya virus (CHIKV): Endogenous NS2/3 peptide Counterscreen (AID 1964103). Also: nearly all actives have a fitted effect of over 55% in size. Particulars: Purified CHIKV nsP2 protease, endogenous NS2/3 peptide cleavage; series mostly up to 51 µM. The text has this:
PI: Natalia J. Martinez Ph.D.
National Center for Advancing Translational Sciences (NCATS),
National Institute of Health (NIH), Rockville, Maryland
Chikungunya virus (CHIKV) is a mosquito-borne RNA virus that has emerged as one of the most important global arboviral threats in the last decade. Although the first CHIKV vaccine has recently been FDA approved for use in healthy adults at increased risk, to date, there are no available antiviral drugs for CHIKV infection. CHIKV nsP2 protease plays a crucial role in the processing of the viral polypeptide precursor to release enzymes required for viral replication, thus making it a promising drug target for antiviral discovery. Here, we established a high-throughput pipeline to identify small molecule inhibitors of nsP2 proteolytic activity. The pipeline is composed of a suite of 1,536-well in vitro assays to support quantitative high-throughput (qHTS) screening campaigns. Specifically, we developed a fluorescence resonance energy transfer (FRET)-based assay using a fluorogenic peptide substrate encompassing an endogenous cleavage site and purified recombinant protease domain (nsP2pro). Using this assay, we interrogated ~37,000 small molecules, including those in drug repurposing libraries as well as chemically diverse and medicinal chemistry-friendly compounds. Hits were selected for follow-up validation against full-length nsP2 and an additional peptide. FRET-based 1,536-well assays for papain, hepatitis C virus NS3-4A, and human furin proteases were implemented to characterize compound selectivity. […] Novel compounds were identified to be potential nsP2 inhibitors and molecular docking analyses were performed to explain the binding mode of selected hits. In vitro antiviral activity was evaluated for a subset of compounds using a high-throughput CHIKV infection assay. To our knowledge, the pipeline presented here is unprecedented for CHIKV antiviral discovery research.
PROTOCOL TABLE (as described by Inglese J, Shamu CE and Guy RK. 2007)
SEQUENCE No. (e.g., 1, 2, 3, etc.); […] (e.g., Cells, Incubation, Reagent, etc.); VALUE; DESCRIPTION.
1; Control / Compound; 20 nL; Echo 655 acoustic dispenser, Greiner 1536-well solid bottom black plate.
2; Enzyme; 4 uL; BioRAPTR FRD liquid dispenser (Beckman Coulter).
3; Incubation; 15 min; room temperature.
4; Reagent; 4 uL; 2.5 uM endogenous NS2/3 peptide substrate.
5; Incubation; 1 hr; room temperature.
6; Detection; Fluorescence; WiewLux microplate reader (PerkinElmer), 525 nm excitation, 598/25 nm emission.
NOTES (numbers refer to sequence numbers above).
1. Briefly, 20 nL DMSO, positive control ZnAc (20nM final concentration), and test compounds were transferred into a 1,536-well solid bottom black plate (789176-F, Greiner One) via Echo 655 acoustic dispenser (Beckman Coulter). For primary screens, compounds were tested at 7 concentrations, 1:3 dilution points ranging from 25 uM to 34 nM. Follow-up confirmatory screens were carried out at 11 concentrations, 1:3 dilution points from 25 uM to 0.42 nM.
2. Four uL nsP2pro enzyme mix (150 nM final concentration) in 10 mM Tris-HCl pH 8.0 with 0.01% Tween 20 assay buffer was dispensed into the plate using a BioRAPTR FRD liquid dispenser (Beckman Coulter).
3. The plate was incubated at room temperature (protected from light) for 15 min
4. Four microliter of endogenous NS2/3 peptide substrate (peptide 3: TMR-[…]/APSYR-K-QSY7; 2.5 uM final concentration) in assay buffer was added to the plate.
5. After 1 hour, plates were immediately read on a ViewLux high-throughput CCD imager (Exposure = 10 sec, Gain = High, Speed = Slow, Binning = 2X). The above assay was also incorporated in the NCATS HTS facility41, which allowed for robotic liquid and compound dispensing, microplate handling, and fluorescence reading.
Inglese J, Shamu CE and Guy RK, Reporting data from high throughput screening of small molecule libraries, Nature Chemical Biology, 2007, 3(8): 438-441. doi.org/10.1038/nchembio0807-438.
(The purpose of a counterscreen is to sort out artefacts and off-target activity.)
With `C[C@@H]1[C@H](O)[C@@H]2OC(=O)C3=C2[C@H](CCC3)[C@@]12C[C@@H](c1ccoc1)OC2=O`, the Potency entry is “inactive”. With `C[C@@H]1C[C@@H](O)[C@@]23CO[C@]2(CO)C[C@@H](O)CC3[C@@]12CC(c1ccoc1)OC2=O` (stereo not given in full), the Potency result is “inactive”. For `CC1=C(/C=C/C(C)=C/C=C/C(C)=C/C=C/C=C(C)/C=C/C=C(C)/C=C/C2=C(C)CCCC2(C)C)C(C)(C)CCC1`, the Potency result is “inactive”. As for `Cn1nnnc1Sc1ncnc2n[nH]c(-c3cccc(S(C)(=O)=O)c3)c12`, the figure is 4.47 µM (active); as for `CCC(C)C(=O)OC1C(C)C2(O)C(C=C(CO)CC3(O)C(=O)C(C)=CC32)C2C(C)(C)C12OC(=O)C(C)C` (stereo not given), “inactive”; as for `CCc1ccccc1NC(=O)c1cnn(-c2ccc(F)cc2)c1C1CCNCC1`, “inactive”. Under `CCOc1ccc(NC(=O)c2c(NC(=O)Cc3ccccc3)sc3c2CCC(C)C3)cc1` (stereo not given) stands 13 µM (active). Under `CC(=O)N[C@@H](C(=O)O[C@H]1CCC(C)(C)[C@@H]2CCC3=C(COC3=O)[C@@]12C)C(C)C` stands “inactive”; under `CCOc1ccc(NC(=O)c2c(NC(=O)Cc3ccccc3)sc3c2CCCCC3)cc1`, 16.3 µM (active).

For `N#CSc1cc(SC#N)c(N)nc1N`, the Potency is 0.206 µM (active). For the compound `CCOc1ccc(N(Cc2ccccc2)C(=O)c2nc(S(C)(=O)=O)ncc2Cl)cc1`, the Potency was 4.61 µM (active).

With `O=C(O)c1cccc(-n2[nH]c(-c3ccccc3)cc2=O)c1`, the Potency result was “inactive”. As for `Oc1ccc(OC2CCCCO2)cc1` (stereo not given), the entry is “inactive”; as for `Cc1c(S(=O)(=O)O)oc2c1C(=O)C(=O)c1c-2ccc2c1CCCC2(C)C`, “inactive”; as for `CO[C@]1(NC(=O)CSC(F)F)C(=O)N2C(C(=O)O)=C(CSc3nnnn3CCO)CO[C@H]21`, “inactive”.
